Here are results for 47 molecules from PubChem BioAssay (EPA / NIEHS).

A short description of experiment [1]: CCTE_Simmons_MITO_viability: CellTiter-Glo Viability Assessment for CCTE's HepG2 Seahorse XF Respirometric Screening Assay [post-hoc], Simmons Lab (AID 2284007; active = hit-call score of the fitted dose curve at least 0.9, where 1 is the maximum;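 as to AC50: cells exposed to chemical for 90 min before the ATP read; actives lower ATP signal relative to DMSO baseline meaning reduced viability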). Summed up: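 HepG2 cells; test chemical 7 conc. (125 nM–100 uM final) × 90 min; then luminescent ATP detection. DMSO vehicle. Positive control dichlone, 8 conc. from 10 nM to 100 uM final. Loss-of-signal endpoint.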
(In general: Cellular ATP, detected with luciferase, serves as a proxy for viable cell number.)

Experiment [2] can be described thus: CCTE_Shafer_MEA_acute_spike_number: CCTE's Neural Acute Assay for Total Number of Spikes, Shafer Lab (AID 2284008).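 As to AC50: curve fitted for decrease in spike count so AC50 reflects inhibitors.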 Summed up:
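Rat cortical cultures, DIV 13/15, 37 C. 40 min baseline rec, cpd 0.03-40 uM, 40 min post-dose rec. Band-pass 300-5000 Hz, spike threshold 8x rms; % change in spike count per well, DMSO neg ctrl, loss-of-signal fit.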

Experiment [3] can be described thus: CCTE_Shafer_MEA_acute_firing_rate_mean: CCTE's Neural Acute Assay for Mean Firing Rate, Shafer Lab (AID 2284009).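 Also: analyzed for loss of signal so actives lower firing rate relative to DMSO.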 Summed up: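 Percent change in well-mean firing rate was derived from extracellular spikes detected at 8x rms noise (300-5000 Hz band-pass) before and after a 40-min compound exposure. Cultures were primary rat cortical neurons, tested at 0.03-40 uM.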

A short description of experiment [4]: CCTE_Harrill_HTTr_Viability_MCF7: CCTE's 6-hour Cell Viability Assessment for the High-Throughput Transcriptomics (HTTr) Platform, in MCF-7 cells cultured in DMEM + 10% fetal bovine serum, Harrill Lab (AID 2284010). Summed up:
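Viability measured through PI dye exclusion by high-content imaging at 6 h post-dosing.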

Experiment [5] in a line: CCTE_Harrill_HTTr_Apoptosis_MCF7: CCTE's 6-hour Apoptosis Assessment for the High-Throughput Transcriptomics (HTTr) Platform, in MCF-7 cells cultured in DMEM + 10% fetal bovine serum, Harrill Lab (AID 2284011). Summed up:
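Read-out: CellEvent Caspase 3/7 Green signal by high content imaging, gain-of-signal indicating apoptosis. MCF-7 cells, DMEM + 10% FBS, eight-point dilution series, 6 h exposure. Curves fitted bidirectionally relative to DMSO negative control.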

The nature of experiment [6]: CCTE_Harrill_HTTr_CellCount_MCF7: CCTE's Cell Proliferation Assessment for the High-Throughput Transcriptomics (HTTr) Platform, Harrill Lab (AID 2284012; active = hit-call score of the fitted dose curve at least 0.9, where 1 is the maximum;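 also: count of Hoechst-stained nuclei per well by high-content imaging in MCF-7 cells; cells exposed to compound for six hours; intended direction is loss of nuclei count meaning fewer cells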). Summed up: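 Nuclei counting (Hoechst, high content imaging) in MCF-7 after a 6 h treatment at eight concentrations. Activity fitted bidirectionally, DMSO as negative control.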
Experiment [7] is described as follows: CCTE_Shafer_MEA_acute_burst_number: CCTE's Neural Acute Assay for Single-Electrode Bursts, Shafer Lab (AID 2284013). Summed up: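 Spontaneous network activity of primary rat cortical neurons was recorded extracellularly on microelectrode arrays at 37 C, with 40-min periods before and during exposure to 0.03-40 uM compound on DIV 13 or 15.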
Experiment [8] in a line: CCTE_Shafer_MEA_acute_burst_duration_mean: CCTE's Neural Acute Assay for Mean Burst Duration, Shafer Lab (AID 2284014).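 Also: hits are decreases in mean burst duration relative to DMSO controls.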 Summed up:
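Read-out is the per-well percent change in mean burst duration (first to last spike within a single-electrode burst) between 40-min recordings before and after compound. Cultures were primary rat cortical neurons on MEAs, dosed at 0.03-40 uM on DIV 13 or 15.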

Experiment [9] is described as follows: CCTE_Shafer_MEA_acute_per_burst_spike_number_mean: CCTE's Neural Acute Assay for Average Number of Spikes Per Burst, Shafer Lab (AID 2284015).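 Also: hits are decreases in mean spikes per burst versus baseline.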 Summed up: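 Percent change in mean spikes per single-electrode burst is compared between a 40 min baseline and a 40 min recording with compound (0.03-40 uM). Cultures were rat cortical neurons on MEA plates at DIV 13 or 15, recorded at 37 C, with DMSO as the negative control.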

Experiment [10] in a line: CCTE_Shafer_MEA_acute_interburst_interval_mean: CCTE's Neural Acute Assay for Mean Interburst Interval, Shafer Lab (AID 2284016).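 Also: percent change of mean interburst interval versus each well's own pre-dose baseline; curves fitted for decrease in interburst interval relative to DMSO.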 Summed up: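 Percent change in mean single-electrode interburst interval was calculated per well from 40 min recordings before and after compound (0.03-40 uM). Recordings were made at 37 C on rat cortical cultures at DIV 13 or 15, with spikes detected at 8x rms threshold.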

SMILES strings stand for the structures. Inconclusive results are not listed. Active and inactive are the calls of the source. The calls were made as follows, unless noted: active = hit-call score of the fitted dose curve at least 0.9, where 1 is the maximum; inactive = score below 0.9.

A word on the AC50: it is the concentration giving half of the maximal activity seen.

In the case of `Cc1ccc(C(C)(C)C)c(O)c1`, the outcome in [1], in experiment [3], in [4], in experiment [5], in [6] and in experiment [7] was inactive. For the same molecule, the outcome in experiment [8], in experiment [9] and in [10] was inactive. In addition, the AC50 in experiment [2] is 10300 nM (active).

Take `CCN(CC)CCOc1ccc(C(=C(Cl)c2ccccc2)c2ccccc2)cc1`: the half-maximal activity concentration (AC50) in experiment [1] is 84200 nM (active); in experiment [2] it was 2580 nM (active); in [3], 2620 nM (active); in [7] it was 2680 nM (active). Further, the result in experiment [4], in experiment [5], in experiment [8], in [9] and in experiment [10] was inactive.

With `CC(C)NCC(O)c1ccc(O)c(O)c1` (stereo not drawn), the molecule was classed as inactive in [2], in [3], in experiment [4], in experiment [5], in experiment [6] and in [7]. In addition, the molecule was called inactive in experiment [8], in experiment [9] and in [10].

Regarding `COC(=O)[C@H]1[C@H]2C[C@@H]3c4[nH]c5cc(OC)ccc5c4CCN3C[C@H]2C[C@@H](OC(=O)c2cc(OC)c(OC)c(OC)c2)[C@@H]1OC`, the AC50 was 1030 nM (active) in experiment [2]; 1040 nM (active) in experiment [3]; 820 nM (active) in experiment [7]; 582 nM (active) in [9]; 4180 nM (active) in experiment [10]. Also, the result in experiment [4], in experiment [5], in [6] and in experiment [8] was inactive.

On to `O=C1OC(c2ccc(O)cc2)(c2ccc(O)cc2)c2ccccc21`, for which the AC50 in experiment [1] was 9920 nM (active). The call in experiment [2], in [3], in [4], in experiment [5], in [6] and in experiment [7] was inactive. Besides, the outcome in [8], in [9] and in experiment [10] was inactive.

For `CC(N)=O`, the call in experiment [2], in experiment [3], in [4], in experiment [5], in [6] and in [7] was inactive. Also, the result in experiment [8], in [9] and in experiment [10] was inactive.

For the molecule `CC(C)c1cccc(C(C)C)c1NC(=O)NS(=O)(=O)c1cc(C(C)(C)O)co1`, the result in experiment [4], in experiment [5] and in experiment [6] was inactive.

Take `O=[Si]=O`: the result in [4] and in experiment [5] was inactive.

Regarding `CN(C)C(=O)NC1(c2ccccc2)CCN(CCC[C@]2(c3ccc(Cl)c(Cl)c3)CCCN(C(=O)c3ccccc3)C2)CC1`, the molecule was classed as inactive in experiment [2], in experiment [3], in experiment [4], in experiment [5], in experiment [7] and in experiment [10]. Moreover, the AC50 in experiment [8] was 1070 nM (active); in experiment [9], 9100 nM (active).

Take `CC(C)OC(=O)C(C)(C)Oc1ccc(C(=O)c2ccc(Cl)cc2)cc1`: the outcome in experiment [4], in experiment [5] and in experiment [6] was inactive.

Turning to `O=C(O)CN(CC(=O)O)CC(=O)O`, the result in experiment [2], in experiment [3], in [4], in experiment [5], in experiment [7] and in experiment [8] was inactive. For the same molecule, the result in experiment [9] and in [10] was inactive.

In the case of `CCCCCCCCCCCCCCOS(=O)(=O)O`, the result in experiment [4] and in experiment [5] was inactive.

`CCCCC(CC)CO` (stereo not drawn): the outcome in experiment [4] and in [5] was inactive.

With `CC1(C)C(=O)NC(=O)N1CO`, the result in [4] and in experiment [5] was inactive.

In the case of `CCCCc1nc2cccnc2n1Cc1ccc(-c2ccccc2-c2nnn[nH]2)cc1`, the outcome in experiment [4] and in [5] was inactive.

Take `O=C1CCCCC1`: the outcome in experiment [4], in experiment [5] and in [6] was inactive.

On to `NCCOCCOCCN`, for which the outcome in experiment [4] and in experiment [5] was inactive.

Take `O=C(O)CC(O)(CC(=O)O)C(=O)O`: the outcome in experiment [4] and in [5] was inactive.

Consider `O=C(NS(=O)(=O)/C=C/c1cccs1)c1ccc(F)cc1Br`, for which the outcome in experiment [4] and in [5] was inactive.

On to `O=C(O)c1[nH]n(-c2ccc(S(=O)(=O)O)cc2)c(=O)c1N=Nc1ccc(S(=O)(=O)O)cc1`, for which the result in [4] and in [5] was inactive.

In the case of `CCCCCCCC(=O)OC`, the outcome in experiment [4] and in experiment [5] was inactive.

Turning to `CO[C@@H]1COCC[C@@H]1N[C@@H]1CC[C@@](C(=O)N2CCc3ncc(C(F)(F)F)cc3C2)(C(C)C)C1`, the result in [4] and in [5] was inactive.

Turning to `O=C1O[C@H]([C@H](O)CO)C(O)=C1O`, the outcome in [4] and in experiment [5] was inactive.

`CC(=O)OCC(COC(C)=O)OC(C)=O`: the result in [4] and in experiment [5] was inactive.

Regarding `OCC(O)CO`, the outcome in [4] and in experiment [5] was inactive.

`CC(COCC(C)OC(=O)c1ccccc1)OC(=O)c1ccccc1` (stereo not drawn): the outcome in [4] and in [5] was inactive.

Turning to `CCCCCCC(CCCCCCCCCCC(=O)OCC(COC(C)=O)OC(C)=O)OC(C)=O` (stereo not drawn), the outcome in [4] and in experiment [5] was inactive.

Take `COc1ccc(C(=O)Nc2nc3ccccc3c(NCc3ccccc3)c2C#N)cc1`: the result in experiment [4] and in experiment [5] was inactive.

Consider `COC(=O)CCCC(=O)OC`, for which the outcome in experiment [4] and in experiment [5] was inactive.

On to `Cc1occc(=O)c1O`, for which the outcome in [4] and in [5] was inactive.

Regarding `CCCCC(CC)COP(=O)(OCC(CC)CCCC)OCC(CC)CCCC` (stereo not drawn), the result in experiment [2], in [3], in [4], in [5], in [7] and in [8] was inactive. Moreover, the call in experiment [9] and in experiment [10] was inactive.

With `Oc1ccccc1O`, the outcome in [4] and in experiment [5] was inactive.

Consider `CCCC[C@H]1CN(CC2CCOCC2)C(=O)OC12CCN(C1(C)CCN(C(=O)c3c(C)ncnc3C)CC1)CC2`, for which the result in experiment [4], in experiment [5] and in [6] was inactive.

For `CCCCC(CC)COC(=O)CCCCCCCC(=O)OCC(CC)CCCC` (stereo not drawn), the outcome in experiment [4] and in experiment [5] was inactive.

For `C=CCc1ccc(OC)c(OC)c1`, the result in experiment [4], in [5] and in [6] was inactive.

With `O=C1c2c(O)cccc2Cc2cccc(O)c21`, the outcome in experiment [4], in [5] and in experiment [6] was inactive.

As to `O=NO`, the outcome in experiment [4], in experiment [5] and in [6] was inactive.

On to `S=c1[nH]c2ccccc2s1`, for which the result in [4], in [5] and in [6] was inactive.

Take `CN(C)CCCN(C)CCCN(C)C`: the result in experiment [4], in experiment [5] and in experiment [6] was inactive.

Consider `Cc1cn([C@H]2C=C[C@@H](CO)O2)c(=O)[nH]c1=O`, for which the outcome in experiment [4], in [5] and in experiment [6] was inactive.

On to `CC(=O)[C@@]1(O)CC[C@H]2[C@@H]3CCC4=CC(=O)CC[C@]4(C)[C@H]3CC[C@@]21C`, for which the result in experiment [4], in [5] and in [6] was inactive.

Take `C#CC(O)C(CC)CCCC` (stereo not drawn): the outcome in experiment [4], in experiment [5] and in experiment [6] was inactive.

For `CCOCCOCCO`, the result in experiment [4], in experiment [5] and in [6] was inactive.

With `NC1CCCCC1`, the outcome in experiment [4], in [5] and in experiment [6] was inactive.

Regarding `Cn1cnc2c1c(=O)[nH]c(=O)n2C`, the outcome in experiment [4], in [5] and in [6] was inactive.

For `Nc1nc(Cl)nc2c1ncn2[C@H]1C[C@H](O)[C@@H](CO)O1`, the outcome in experiment [4], in experiment [5] and in experiment [6] was inactive.

Take `O=C(Oc1ccccc1)c1cccc(C(=O)Oc2ccccc2)c1`: the result in experiment [4], in experiment [5] and in experiment [6] was inactive.
